Assay results from PubChem BioAssay (EPA / NIEHS).
Results filed as inconclusive are left out. The source made the active and inactive calls. How the source made its calls, unless noted: active means hit-call score of the fitted dose curve at least 0.9, where 1 is the maximum; inconclusive means response in the unintended direction; inactive means score below 0.9.

How the values were obtained:
[1] = target: Androgen receptor (Homo sapiens) (UniProt P10275); assay: ATG_AR_TRANS: Attagene TRANS-FACTORIAL HepG2 Assay for human Androgen Receptor (AR) (AID 2282973); conditions: HepG2 Attagene TRANS-FACTORIAL AR reporter transcription
Chain of Androgen receptor (Homo sapiens) (P10275 whole entry, looked up, the tested form may be a part): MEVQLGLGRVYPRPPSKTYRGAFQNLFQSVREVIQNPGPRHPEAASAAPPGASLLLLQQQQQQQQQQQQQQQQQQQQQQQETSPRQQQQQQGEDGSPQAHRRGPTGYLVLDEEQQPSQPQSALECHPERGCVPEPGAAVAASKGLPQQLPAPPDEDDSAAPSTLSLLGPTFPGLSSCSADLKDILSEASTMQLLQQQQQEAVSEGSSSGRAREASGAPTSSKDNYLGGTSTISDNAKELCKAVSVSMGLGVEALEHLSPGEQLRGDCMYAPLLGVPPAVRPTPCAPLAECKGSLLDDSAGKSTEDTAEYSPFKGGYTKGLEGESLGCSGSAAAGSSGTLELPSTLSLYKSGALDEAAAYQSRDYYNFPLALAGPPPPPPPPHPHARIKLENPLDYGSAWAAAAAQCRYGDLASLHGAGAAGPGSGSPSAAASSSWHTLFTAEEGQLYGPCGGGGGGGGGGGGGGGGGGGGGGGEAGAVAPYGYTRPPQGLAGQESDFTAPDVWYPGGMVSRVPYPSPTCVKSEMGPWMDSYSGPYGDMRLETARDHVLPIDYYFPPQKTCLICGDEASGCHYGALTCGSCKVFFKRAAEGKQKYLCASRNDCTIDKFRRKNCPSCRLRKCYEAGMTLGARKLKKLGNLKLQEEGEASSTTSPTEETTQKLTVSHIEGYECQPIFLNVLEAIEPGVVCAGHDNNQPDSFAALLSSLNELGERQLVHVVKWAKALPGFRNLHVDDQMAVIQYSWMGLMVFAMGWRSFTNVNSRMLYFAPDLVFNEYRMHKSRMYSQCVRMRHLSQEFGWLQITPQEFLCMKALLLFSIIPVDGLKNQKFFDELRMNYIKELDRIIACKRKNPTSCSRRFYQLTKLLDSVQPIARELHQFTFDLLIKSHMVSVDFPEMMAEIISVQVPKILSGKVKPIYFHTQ
How it was run: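 HepG2 cells transiently transfected with multiplexed GAL4-UAS reporter units and chimeric NR-Gal4 fusion; 24 h compound exposure. Reporter mRNA measured by RT-PCR, 6-FAM labelling, HpaI digestion and capillary electrophoresis; gain-of-signal fitted relative to DMSO baseline.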

[2] = target: human Phosphatase and Tensin Homolog (PTEN), PTEN (gene 5728) (UniProt P60484); assay: NVS_ENZ_hPTEN: NovaScreen (NVS) Enzymatic Assay for human Phosphatase and Tensin Homolog (PTEN) (AID 2283203)
Chain of human Phosphatase and Tensin Homolog (PTEN), PTEN (gene 5728) (P60484 whole entry, looked up): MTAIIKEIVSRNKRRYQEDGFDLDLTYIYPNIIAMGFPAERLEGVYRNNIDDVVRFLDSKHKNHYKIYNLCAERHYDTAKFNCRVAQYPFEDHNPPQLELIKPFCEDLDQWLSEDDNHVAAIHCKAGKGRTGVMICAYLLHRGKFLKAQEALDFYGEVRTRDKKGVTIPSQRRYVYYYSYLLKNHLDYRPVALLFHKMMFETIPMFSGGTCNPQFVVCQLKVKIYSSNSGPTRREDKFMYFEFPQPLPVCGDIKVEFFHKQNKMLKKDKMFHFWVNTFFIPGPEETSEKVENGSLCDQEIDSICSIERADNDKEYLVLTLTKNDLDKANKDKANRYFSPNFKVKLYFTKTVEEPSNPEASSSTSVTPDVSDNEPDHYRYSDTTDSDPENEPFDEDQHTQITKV
How it was run: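 Loss of fluorescent product signal after mobility-shift separation reports PTEN activity, recombinant human enzyme, 1 h after compound addition. Single 25 uM duplicate screen, then concentration-response on actives; DMSO baseline.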

[3] = target: human MET Proto-Oncogene, Receptor Tyrosine Kinase (MET), MET (gene 4233) (UniProt P08581); assay: NVS_ENZ_hMet: NovaScreen (NVS) Enzymatic Assay for human MET Proto-Oncogene, Receptor Tyrosine Kinase (MET) (AID 2283180)
Chain of human MET Proto-Oncogene, Receptor Tyrosine Kinase (MET), MET (gene 4233) (P08581 whole entry, looked up): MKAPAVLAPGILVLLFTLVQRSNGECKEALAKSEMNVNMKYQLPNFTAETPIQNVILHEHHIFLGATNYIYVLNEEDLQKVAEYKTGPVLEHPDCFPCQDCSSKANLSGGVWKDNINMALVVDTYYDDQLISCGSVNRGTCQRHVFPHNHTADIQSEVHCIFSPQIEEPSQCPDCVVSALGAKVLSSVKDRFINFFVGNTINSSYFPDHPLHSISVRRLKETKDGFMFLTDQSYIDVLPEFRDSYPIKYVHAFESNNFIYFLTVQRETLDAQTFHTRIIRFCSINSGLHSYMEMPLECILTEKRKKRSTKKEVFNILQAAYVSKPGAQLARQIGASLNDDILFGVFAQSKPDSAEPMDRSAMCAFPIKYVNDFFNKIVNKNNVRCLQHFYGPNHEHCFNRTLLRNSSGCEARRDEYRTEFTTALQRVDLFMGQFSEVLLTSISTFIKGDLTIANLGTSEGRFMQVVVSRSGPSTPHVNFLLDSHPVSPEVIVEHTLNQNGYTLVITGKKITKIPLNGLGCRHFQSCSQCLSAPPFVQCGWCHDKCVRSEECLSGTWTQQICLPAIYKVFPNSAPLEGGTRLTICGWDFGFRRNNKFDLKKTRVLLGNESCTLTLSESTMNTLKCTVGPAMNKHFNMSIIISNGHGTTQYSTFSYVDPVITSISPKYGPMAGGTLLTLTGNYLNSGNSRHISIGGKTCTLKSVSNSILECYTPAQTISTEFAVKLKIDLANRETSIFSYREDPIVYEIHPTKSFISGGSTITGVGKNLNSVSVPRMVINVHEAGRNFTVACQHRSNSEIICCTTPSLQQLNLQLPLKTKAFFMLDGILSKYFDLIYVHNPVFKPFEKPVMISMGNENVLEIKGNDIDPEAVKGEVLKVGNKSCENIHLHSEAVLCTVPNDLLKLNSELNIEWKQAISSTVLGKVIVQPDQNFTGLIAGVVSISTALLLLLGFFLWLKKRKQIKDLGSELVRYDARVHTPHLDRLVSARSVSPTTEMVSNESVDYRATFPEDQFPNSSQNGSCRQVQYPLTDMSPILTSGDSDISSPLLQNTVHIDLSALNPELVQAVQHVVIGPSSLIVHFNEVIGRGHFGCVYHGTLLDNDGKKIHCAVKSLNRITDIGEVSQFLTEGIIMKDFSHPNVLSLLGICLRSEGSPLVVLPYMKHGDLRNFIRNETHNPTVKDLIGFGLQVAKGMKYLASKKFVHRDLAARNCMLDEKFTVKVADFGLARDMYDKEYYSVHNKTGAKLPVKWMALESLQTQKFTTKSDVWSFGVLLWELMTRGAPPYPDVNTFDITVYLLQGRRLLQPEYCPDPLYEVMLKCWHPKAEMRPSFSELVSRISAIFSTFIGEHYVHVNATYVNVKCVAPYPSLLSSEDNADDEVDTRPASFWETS
How it was run: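 Hits from a 25 uM duplicate screen were retested in concentration series up to 50 uM. Enzyme activity was measured by fluorescence after electrophoretic separation of product from substrate, 1 h after compound addition, relative to DMSO.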

[4] = target: rat Monoamine Oxidase, MAO-B, Central (MAOBC), Maob (gene 25750) (UniProt P19643); assay: NVS_ENZ_rMAOBC: NovaScreen (NVS) Enzymatic Assay for rat Monoamine Oxidase, MAO-B, Central (MAOBC) (AID 2283238)
Chain of rat Monoamine Oxidase, MAO-B, Central (MAOBC), Maob (gene 25750) (P19643 whole entry, looked up): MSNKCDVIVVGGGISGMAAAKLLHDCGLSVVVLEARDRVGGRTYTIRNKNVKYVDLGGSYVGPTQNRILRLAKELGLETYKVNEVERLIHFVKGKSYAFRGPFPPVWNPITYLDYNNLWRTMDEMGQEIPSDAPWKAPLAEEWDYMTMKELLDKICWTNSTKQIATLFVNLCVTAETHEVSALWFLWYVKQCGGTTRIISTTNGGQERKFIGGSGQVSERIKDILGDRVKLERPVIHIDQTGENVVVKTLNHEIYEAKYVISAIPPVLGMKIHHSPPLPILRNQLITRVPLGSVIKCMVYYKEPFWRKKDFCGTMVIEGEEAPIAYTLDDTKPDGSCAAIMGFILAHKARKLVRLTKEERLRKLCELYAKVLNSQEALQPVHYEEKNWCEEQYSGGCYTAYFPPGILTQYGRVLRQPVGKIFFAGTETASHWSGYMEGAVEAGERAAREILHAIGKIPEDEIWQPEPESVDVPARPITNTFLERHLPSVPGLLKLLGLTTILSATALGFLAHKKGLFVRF
How it was run: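 Actives from a duplicate 25 uM screen went on to singleton concentration-response with a 50 uM maximum. Enzyme source was rat brain tissue MAO-B, assayed cell-free. Radiolabelled product was counted by scintillation 1.17 h post-dose, with signal loss relative to DMSO.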

[5] = target: human Matrix Metalloproteinase-1 (MMP1), MMP1 (gene 4312) (UniProt P03956); assay: NVS_ENZ_hMMP1: NovaScreen (NVS) Enzymatic Assay for human Matrix Metalloproteinase-1 (MMP1) (AID 2283181)
Chain of human Matrix Metalloproteinase-1 (MMP1), MMP1 (gene 4312) (P03956 whole entry, looked up): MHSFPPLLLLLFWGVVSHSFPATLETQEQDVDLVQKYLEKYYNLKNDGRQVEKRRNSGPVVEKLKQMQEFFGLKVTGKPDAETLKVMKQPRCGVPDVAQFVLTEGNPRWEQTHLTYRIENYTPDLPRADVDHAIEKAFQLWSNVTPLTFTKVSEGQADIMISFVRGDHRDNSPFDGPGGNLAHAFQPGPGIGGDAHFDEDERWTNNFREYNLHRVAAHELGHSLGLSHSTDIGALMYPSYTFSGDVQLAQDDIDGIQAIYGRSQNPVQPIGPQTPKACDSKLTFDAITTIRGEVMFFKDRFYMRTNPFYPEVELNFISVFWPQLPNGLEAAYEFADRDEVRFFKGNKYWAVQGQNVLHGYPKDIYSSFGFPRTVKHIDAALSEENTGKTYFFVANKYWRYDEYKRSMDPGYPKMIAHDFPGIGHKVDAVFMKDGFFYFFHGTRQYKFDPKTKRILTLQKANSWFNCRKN
How it was run: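 Cell-free fluorescent substrate assay of human MMP1, read after 1 h. A single 25 uM duplicate screen was followed by concentration series to a maximum of 50 uM for actives meeting threshold; inhibition analysed against DMSO baseline.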

[6] = test system: rat Monoamine Oxidase, MAO-A, Peripheral (MAOAP), gene 29253; assay: NVS_ENZ_rMAOAP: NovaScreen (NVS) Enzymatic Assay for rat Monoamine Oxidase, MAO-A, Peripheral (MAOAP) (AID 2283237)
How it was run: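 Scintillation counting tracked MAO-A activity in a cell-free rat liver mitochondrial membrane prep, read 1.17 hours after compound addition. Single-point duplicate testing at 25 uM preceded concentration-response follow-up; activity was fitted relative to DMSO.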

[7] = target: Voltage-dependent N-type calcium channel subunit alpha-1B (Rattus norvegicus) (UniProt Q02294); assay: NVS_IC_rCaChN: NovaScreen (NVS) Ion Channel Assay for rat Calcium Channel, Type N (CaChN) (AID 2283317)
[8] = target: rat Monoamine Oxidase, MAO-B, Peripheral (MAOBP), Maob (gene 25750) (UniProt P19643); assay: NVS_ENZ_rMAOBP: NovaScreen (NVS) Enzymatic Assay for rat Monoamine Oxidase, MAO-B, Peripheral (MAOBP) (AID 2283242)
Chain of rat Monoamine Oxidase, MAO-B, Peripheral (MAOBP), Maob (gene 25750) (P19643 whole entry, looked up): as the sequence (P19643 whole entry, looked up) above

[9] = target: rat Acetylcholinesterase (AChE), Ache (gene 83817) (UniProt P37136); assay: NVS_ENZ_rAChE: NovaScreen (NVS) Enzymatic Assay for rat Acetylcholinesterase (AChE) (AID 2283233)
Chain of rat Acetylcholinesterase (AChE), Ache (gene 83817) (P37136 whole entry, looked up): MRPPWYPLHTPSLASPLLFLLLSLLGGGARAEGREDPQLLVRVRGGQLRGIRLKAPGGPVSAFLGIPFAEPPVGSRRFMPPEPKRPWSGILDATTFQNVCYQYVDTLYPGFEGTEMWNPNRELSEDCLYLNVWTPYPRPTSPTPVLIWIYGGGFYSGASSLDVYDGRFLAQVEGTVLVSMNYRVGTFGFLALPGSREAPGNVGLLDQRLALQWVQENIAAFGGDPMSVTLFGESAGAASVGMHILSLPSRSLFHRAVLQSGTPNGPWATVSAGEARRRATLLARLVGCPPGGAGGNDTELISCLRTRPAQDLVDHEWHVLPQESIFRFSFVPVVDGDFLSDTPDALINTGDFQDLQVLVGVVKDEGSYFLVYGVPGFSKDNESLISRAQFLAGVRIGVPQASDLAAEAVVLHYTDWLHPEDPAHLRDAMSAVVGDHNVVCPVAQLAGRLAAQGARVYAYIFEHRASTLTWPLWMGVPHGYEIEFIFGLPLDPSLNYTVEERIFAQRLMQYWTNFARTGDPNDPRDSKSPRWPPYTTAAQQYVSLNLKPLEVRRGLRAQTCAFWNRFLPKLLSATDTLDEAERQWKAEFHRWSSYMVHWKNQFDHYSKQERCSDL
How it was run: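 Compounds first screened at 25 uM in duplicate, then those passing threshold tested in concentration series up to 50 uM, against AChE from rat brain membranes. Enzyme activity read by absorbance at 0.33 h; inhibition scored versus DMSO.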

[10] = test system: rat Monoamine Oxidase, MAO-A, Central (MAOAC), gene 29253; assay: NVS_ENZ_rMAOAC: NovaScreen (NVS) Enzymatic Assay for rat Monoamine Oxidase, MAO-A, Central (MAOAC) (AID 2283243);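 further: potency refers to inhibition seen as signal drop below DMSO baseline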
How it was run: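 Single-concentration duplicate testing at 25 uM, then concentration-response for actives, in a lysate-based radiodetection MAO-A activity assay from rat brain. Enzyme activity measured 1.5 hours post-dosing; DMSO served as negative control and baseline.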

[11] = target: Norway rat Vesicular Monoamine Transporter (VMAT2), neurotransmitter transporter, Slc18a2 (gene 25549) (UniProt Q01827); assay: NVS_TR_rVMAT2: NovaScreen (NVS) Transporter Assay for Norway rat Vesicular Monoamine Transporter (VMAT2), neurotransmitter transporter (AID 2283376);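 further: actives lower the bound radioligand signal below the DMSO level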
Chain of Norway rat Vesicular Monoamine Transporter (VMAT2), neurotransmitter transporter, Slc18a2 (gene 25549) (Q01827 whole entry, looked up): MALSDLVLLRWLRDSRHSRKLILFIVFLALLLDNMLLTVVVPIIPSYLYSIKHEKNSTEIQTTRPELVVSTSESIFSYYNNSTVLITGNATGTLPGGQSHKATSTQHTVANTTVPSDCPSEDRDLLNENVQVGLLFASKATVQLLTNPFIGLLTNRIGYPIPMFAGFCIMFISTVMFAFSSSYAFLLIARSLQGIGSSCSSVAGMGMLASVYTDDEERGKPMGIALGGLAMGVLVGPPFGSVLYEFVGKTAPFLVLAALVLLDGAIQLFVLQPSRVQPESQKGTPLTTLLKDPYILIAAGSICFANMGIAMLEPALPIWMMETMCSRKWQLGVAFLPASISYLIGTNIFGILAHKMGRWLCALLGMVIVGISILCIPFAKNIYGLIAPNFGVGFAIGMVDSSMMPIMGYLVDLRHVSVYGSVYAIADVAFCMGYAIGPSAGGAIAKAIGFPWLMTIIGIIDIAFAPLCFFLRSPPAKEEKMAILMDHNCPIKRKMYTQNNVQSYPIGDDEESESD
How it was run: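 Using rat forebrain membranes, specific radioligand binding to VMAT2 was measured by filtration and scintillation counting after 1 hour. Chemicals screened at 25 uM in duplicate, actives retested in concentration series, DMSO baseline.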

[12] = test system: guinea pig Atrionatriuretic Peptide Receptor A (ANPA), gene 100135578; assay: NVS_GPCR_gANPA: NovaScreen (NVS) G Protein-Coupled Receptor Assay for guinea pig Atrionatriuretic Peptide Receptor A (ANPA) (AID 2283291)
How it was run: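 Displacement of specific radioligand from guinea pig cerebellum membranes was read by scintillation after 1 h. A duplicate single-point screen at 25 uM was followed by a concentration series up to 50 uM, analysed relative to DMSO.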

[13] = target: rat Oxytocin Receptor (OXT), Oxtr (gene 25342) (UniProt P70536); assay: NVS_GPCR_rOXT: NovaScreen (NVS) G Protein-Coupled Receptor Assay for rat Oxytocin Receptor (OXT) (AID 2283330)
How it was run: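 Binding to rat uterine membrane receptor was followed by scintillation counting of filter-trapped radioligand after 1 h. A 25 uM duplicate single-point screen preceded concentration series with a top of 50 uM. Signal loss was analysed relative to DMSO.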

[14] = Tanguay_ZF_120hpf_MUSC: Oregon State University Tanguay Lab 120 Hour Post-fertilization zebrafish Assay for Muscle Malformation (AID 2284401; active means hit-call score of the fitted dose curve at least 0.9, where 1 is the maximum; inactive means score below 0.9)
How it was run: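 Scored as a binary brightfield endpoint at 120 hpf, fitted versus DMSO. Single dechorionated wild-type (Tropical 5D) zebrafish embryos per well, statically exposed at 28C from 6 hpf onward with final DMSO 0.64%.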

## O=C=Nc1cccc2c(N=C=O)cccc12
[1]
  outcome: inactive
[2]
  outcome: inactive

## OCCCc1cccnc1
[1]
  outcome: inactive
[2]
  outcome: inactive

## CCOCCOCCO
[1]
  outcome: inactive
[3]
  outcome: inactive
[4]
  outcome: inactive

## CN(Cc1cnc2nc(N)nc(N)c2n1)c1ccc(C(=O)N[C@@H](CCC(=O)O)C(=O)O)cc1
[1]
  outcome: inactive
[4]
  outcome: inactive

## O[Si](c1ccccc1)(c1ccccc1)c1ccccc1
[1]
  outcome: inactive
[2]
  AC50: 10.6 µM (active)

## COCCOCCOC
[1]
  outcome: inactive
[5]
  outcome: inactive
[6]
  AC50: 39.7 µM (active)

## O=C(CCCCCCCCc1cccnc1)N1CCC(C=C(c2ccccc2)c2ccccc2)CC1
[1]
  outcome: inactive
[4]
  outcome: inactive
[7]
  outcome: inactive

## O=C(O)C[C@H](O)C[C@H](O)/C=C/c1c(C2CC2)nc2ccccc2c1-c1ccc(F)cc1
[1]
  outcome: inactive
[2]
  AC50: 0.161 µM (active)

## O=[N+]([O-])c1ccc(CO)cc1
[1]
  outcome: inactive
[2]
  outcome: inactive

## O=C(c1ccccc1)C1CCCCC1
[1]
  outcome: inactive
[8]
  outcome: inactive

## CN(C)C(=O)C1(N2CCCCC2)CCN(CC[C@@]2(c3ccc(Cl)c(Cl)c3)CN(C(=O)c3ccccc3)CCO2)CC1
[1]
  outcome: inactive
[9]
  AC50: 9.53 µM (active)

## CC1CCC(C(C)(C)O)CC1 (stereo unspecified)
[1]
  outcome: inactive
[2]
  AC50: 1.56 µM (active)

## CCOC(=O)COc1cc(-n2ncc(C(F)(F)F)c(C)c2=O)c(F)cc1Cl
[1]
  outcome: inactive
[6]
  outcome: inactive

## CCCCCc1ccc(O)cc1
[1]
  outcome: inactive
[10]
  AC50: 17.3 µM (active)

## CCc1cccc(CC)c1
[1]
  outcome: inactive
[2]
  outcome: inactive

## CCOC=C(C(=O)OCC)C(=O)OCC
[1]
  outcome: inactive
[2]
  outcome: inactive

## CCCCCCc1ccc(O)cc1O
[1]
  outcome: inactive
[6]
  AC50: 25 µM (active)
[10]
  AC50: 16.5 µM (active)

## CCOC(=O)C1=NN(c2ccc(Cl)cc2Cl)C(C)(C(=O)OCC)C1 (stereo unspecified)
[1]
  outcome: inactive
[2]
  outcome: inactive
[11]
  AC50: 15.5 µM (active)

## C=C1CC[C@H]2O[C@]2(C)CC[C@@H]2[C@@H]1CC2(C)C
[1]
  outcome: inactive
[2]
  outcome: inactive

## Clc1cc(Cl)c(-c2c(Cl)c(Cl)cc(Cl)c2Cl)cc1Cl
[1]
  outcome: inactive
[2]
  AC50: 12.5 µM (active)

## Clc1cccc(Cl)n1
[1]
  outcome: inactive
[10]
  outcome: inactive

## CCCCCCCC(=O)OCC
[1]
  outcome: inactive
[10]
  AC50: 37.3 µM (active)

## NC(=O)c1nc(-c2cccc(-c3cc(F)ccc3OCC(F)(F)C(F)(F)F)c2)n[nH]1
[1]
  outcome: inactive
[8]
  outcome: inactive

## CCc1cccc(C)c1N(C(=O)CS(=O)(=O)O)C(C)COC (stereo unspecified)
[1]
  outcome: inactive
[2]
  outcome: inactive

## CC(C)CCOCCC(C)C
[1]
  outcome: inactive
[2]
  outcome: inactive

## CCN(CCC#N)c1ccc(N=Nc2ccc([N+](=O)[O-])cc2)cc1
[1]
  outcome: inactive
[2]
  outcome: inactive
[11]
  outcome: inactive

## CN(C[C@@H](CC[N+]12CCC(C3CCCCC3)(CC1)CC2)c1ccc(Cl)c(Cl)c1)C(=O)c1cc(C(F)(F)F)cc(C(F)(F)F)c1
[1]
  outcome: inactive
[2]
  AC50: 16.2 µM (active)
[6]
  AC50: 36.8 µM (active)
[12]
  AC50: 42.3 µM (active)
[13]
  AC50: 16.5 µM (active)

## Cn1c(=O)[nH]c2ncn(C)c2c1=O
[1]
  outcome: inactive
[10]
  AC50: 34.9 µM (active)

## CCCCC(CC)C(=O)OCCOCCOCCOC(=O)C(CC)CCCC (stereo unspecified)
[1]
  outcome: inactive
[6]
  outcome: inactive
[10]
  outcome: inactive

## OCCCCl
[1]
  outcome: inactive
[2]
  outcome: inactive

## CCOC(=O)CC(C)O (stereo unspecified)
[1]
  outcome: inactive
[10]
  outcome: inactive

## CC1(C)[C@H](C(=O)OCc2cccc(Oc3ccccc3)c2)[C@@H]1C=C(Cl)Cl
[1]
  outcome: inactive
[2]
  AC50: 15.7 µM (active)

## C=C(C)CCO
[1]
  outcome: inactive
[2]
  outcome: inactive

## O=C1c2ccc(O)c(O)c2C(=O)c2c(O)ccc(O)c21
[1]
  outcome: inactive
[10]
  outcome: inactive

## CN(C)C(=O)Nc1ccc(Cl)c(Cl)c1
[1]
  outcome: inactive
[4]
  outcome: inactive
[10]
  AC50: 13.6 µM (active)

## C=CCCCCCCCCCCCC
[1]
  outcome: inactive
[5]
  outcome: inactive
[8]
  outcome: inactive

## O=C(O)c1cccc(N(Cc2cccnc2)c2ccc(OC(F)F)c(OC(F)F)c2)c1
[1]
  outcome: inactive
[4]
  outcome: inactive
[7]
  outcome: inactive

## C=CC(=O)OCCN(CC)CC
[1]
  outcome: inactive
[10]
  outcome: inactive

## O=c1c(-c2ccc(O)cc2)coc2cc(O)ccc12
[1]
  outcome: inactive
[8]
  outcome: inactive

## O=S1(=O)CC(Cl)(Cl)C(Cl)(Cl)C1
[1]
  outcome: inactive
[9]
  AC50: 26.1 µM (active)
[10]
  outcome: inactive

## CN(CCO)S(=O)(=O)C(F)(F)C(F)(F)C(F)(F)C(F)(F)C(F)(F)C(F)(F)C(F)(F)C(F)(F)F
[1]
  outcome: inactive
[14]
  outcome: inactive

## O=S(=O)(O)C(F)(F)C(F)(F)C(F)(F)C(F)(F)C(F)(F)C(F)(F)C(F)(F)F
[1]
  outcome: inactive
[14]
  outcome: inactive

## CN1CCN(C)CC1
[1]
  outcome: inactive
[11]
  outcome: inactive

## OCC(O)CC(F)(F)C(F)(F)C(F)(F)C(F)(F)F (stereo unspecified)
[1]
  outcome: inactive
[14]
  outcome: inactive

## CO[Si](C)(CCC(F)(F)C(F)(F)C(F)(F)C(F)(F)C(F)(F)C(F)(F)F)OC
[1]
  outcome: inactive
[14]
  outcome: inactive

## C=CC(=O)OCC(F)(F)C(F)(F)C(F)(F)C(F)(F)C(F)(F)C(F)(F)C(F)(F)F
[1]
  outcome: inactive
[14]
  outcome: inactive

## CCCCCCCCC(C)=O
[1]
  outcome: inactive
[11]
  outcome: inactive

## CC(=O)S[C@@H]1CC2=CC(=O)CC[C@]2(C)[C@H]2CC[C@@]3(C)[C@@H](CC[C@@]34CCC(=O)O4)[C@H]12
[1]
  outcome: inactive
[11]
  outcome: inactive

## NC(=O)C(F)(F)C(F)(F)C(F)(F)F
[1]
  outcome: inactive
[14]
  outcome: inactive

## Oc1ccc(/C=C/c2cc(O)cc(O)c2)cc1
[1]
  outcome: inactive
[10]
  AC50: 1.58 µM (active)
[11]
  AC50: 21 µM (active)

## O=P(O)(O)CCC(F)(F)C(F)(F)C(F)(F)C(F)(F)C(F)(F)C(F)(F)F
[1]
  outcome: inactive
[14]
  outcome: inactive

## OCCC(F)(F)C(F)(F)C(F)(F)C(F)(F)C(F)(F)C(F)(F)C(F)(F)C(F)(F)F
[1]
  outcome: inactive
[14]
  outcome: inactive

## Cc1cnccn1
[1]
  outcome: inactive
[11]
  outcome: inactive

## CCO[Si](CCC(F)(F)C(F)(F)C(F)(F)C(F)(F)C(F)(F)C(F)(F)F)(OCC)OCC
[1]
  outcome: inactive
[14]
  outcome: inactive

## c1ccc2c(c1)ccc1ccccc12
[1]
  outcome: inactive
[11]
  outcome: inactive

## CCOc1ccc(NC(C)=O)cc1
[1]
  outcome: inactive
[10]
  AC50: 21 µM (active)

## COC(=O)CSc1cc(N=c2sc(=O)n3n2CCCC3)c(F)cc1Cl
[1]
  outcome: inactive
[7]
  outcome: inactive

## CC(=N[Si](C)(C)C)O[Si](C)(C)C
[1]
  outcome: inactive
[11]
  outcome: inactive
